# How the values were obtained:
# [1] = tested on: H1975; assay: area under confluence curve of osimertinib + compound combination regimen (DTP regrowth); compare to osimertinib-only DTP control AUC of the same experiment (AUC (confluence x time, arbitrary)); settings: test compound dose 1000 nM
# Outline: (§1)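 The area under the IncuCyte confluence–time curve, calculated in Prism and taken as the median of triplicates where available, is the value reported. It was measured in EGFR-mutant NSCLC lines that received the EGFR inhibitor either alone, followed by a test compound, or together with a fixed-dose test compound until the persister stage (10–21 days) and then drug-free medium. Medium was refreshed every 3–4 days until the inhibitor-only wells were confluent again.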
# [2] = tested on: HCC2279; assay: as above; settings: test compound dose 1000 nM
# Outline: as §1
# [3] = tested on: HCC2935; assay: as above; settings: test compound dose 1000 nM
# Outline: as §1
# [4] = tested on: HCC4006; assay: as above; settings: test compound dose 1000 nM
# Outline: as §1
# [5] = tested on: HCC827; assay: as above; settings: test compound dose 1000 nM
# Outline: as §1
# [6] = tested on: II-18; assay: as above; settings: test compound dose 1000 nM
# Outline: as §1
# [7] = tested on: H1975; assay: area under confluence curve of compound monotherapy; compare to DMSO control AUC of the same experiment (AUC (confluence x time, arbitrary))
# Outline: (§2)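 EGFR-mutant adenocarcinoma lines (RPMI 1640, 10% FBS, 37 °C, 5% CO2) were seeded at 20,000–30,000 cells/well in 48-well plates and next day given test compound alone at one dose (highest with <50% parental inhibition, or 1 uM), refreshed after PBS washes every 3–4 days, then drug-free from DTP stage (10–21 days). IncuCyte confluence was tracked until EGFR-inhibitor-only wells regrew. Area under the confluence curve came from Prism (median of triplicates where run), beside same-experiment vehicle AUC.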
# [8] = tested on: HCC2279; assay: as above; settings: DMSO control AUC in same experiment: 29252
# Outline: as §2
# [9] = tested on: HCC2935; assay: as above
# Outline: as §2
# [10] = tested on: HCC4006; assay: as above
# Outline: as §2
# [11] = tested on: HCC827; assay: as above
# Outline: as §2
# [12] = tested on: II-18; assay: as above
# Outline: as §2
structure (smiles),measurement,setting,value
COc1cc(CCc2cc(NC(=O)c3ccc(N4CC(C)NC(C)C4)cc3)n[nH]2)cc(OC)c1 (stereo not drawn) + C=CC(=O)Nc1cc(Nc2nccc(-c3cn(C)c4ccccc34)n2)c(OC)cc1N(C)CCN(C)C [osimertinib],area under confluence curve,"[1]; dosing schedule: sequential, osimertinib-only DTP control AUC in same experiment: 12533, DMSO control AUC in same experiment: 14522",3690
same,area under confluence curve,"[1]; dosing schedule: upfront, osimertinib-only DTP control AUC in same experiment: 18969, DMSO control AUC in same experiment: 14522",17800
same,area under confluence curve,"[2]; dosing schedule: sequential, osimertinib-only DTP control AUC in same experiment: 20224, DMSO control AUC in same experiment: 29252",10100
same,area under confluence curve,"[2]; dosing schedule: upfront, osimertinib-only DTP control AUC in same experiment: 43517, DMSO control AUC in same experiment: 29252",18500
same,area under confluence curve,"[3]; dosing schedule: sequential, osimertinib-only DTP control AUC in same experiment: 9121, DMSO control AUC in same experiment: 11459",9140
same,area under confluence curve,"[3]; dosing schedule: upfront, osimertinib-only DTP control AUC in same experiment: 12748, DMSO control AUC in same experiment: 11459",11800
same,area under confluence curve,"[4]; dosing schedule: sequential, osimertinib-only DTP control AUC in same experiment: 22375, DMSO control AUC in same experiment: 16794",14900
same,area under confluence curve,"[4]; dosing schedule: upfront, osimertinib-only DTP control AUC in same experiment: 24440, DMSO control AUC in same experiment: 16794",8920
same,area under confluence curve,"[5]; dosing schedule: sequential, osimertinib-only DTP control AUC in same experiment: 5666, DMSO control AUC in same experiment: 43928",3350
same,area under confluence curve,"[5]; dosing schedule: upfront, osimertinib-only DTP control AUC in same experiment: 19044, DMSO control AUC in same experiment: 43928",7760
same,area under confluence curve,"[6]; dosing schedule: sequential, osimertinib-only DTP control AUC in same experiment: 7374, DMSO control AUC in same experiment: 23373",2610
same,area under confluence curve,"[6]; dosing schedule: upfront, osimertinib-only DTP control AUC in same experiment: 15065, DMSO control AUC in same experiment: 23373",11500
C[C@@H](Nc1cc(F)cc(F)c1)c1cc(C(=O)N(C)C)cc2c(=O)cc(N3CCOCC3)oc12,area under confluence curve,"[7]; 1000 nM, DMSO control AUC in same experiment: 20657",18600
same,area under confluence curve,[8]; 1000 nM,24500
same,area under confluence curve,"[9]; 1000 nM, DMSO control AUC in same experiment: 13875",10800
same,area under confluence curve,"[10]; 1000 nM, DMSO control AUC in same experiment: 16638",13600
same,area under confluence curve,"[11]; 1000 nM, DMSO control AUC in same experiment: 27404",24900
same,area under confluence curve,"[12]; 1000 nM, DMSO control AUC in same experiment: 18482",11000
NC1(C(=O)N[C@@H](CCO)c2ccc(Cl)cc2)CCN(c2nc[nH]c3nccc2-3)CC1 [Capivasertib],area under confluence curve,"[7]; 300 nM, DMSO control AUC in same experiment: 26010",22500
same,area under confluence curve,[8]; 300 nM,28500
same,area under confluence curve,"[9]; 300 nM, DMSO control AUC in same experiment: 11459",6510
same,area under confluence curve,"[10]; 300 nM, DMSO control AUC in same experiment: 16794",16700
same,area under confluence curve,"[11]; 300 nM, DMSO control AUC in same experiment: 27404",28500
same,area under confluence curve,"[12]; 300 nM, DMSO control AUC in same experiment: 13556",11600
Cc1cc(N2C[C@@H](C)N[C@@H](C)C2)ncc1-c1ccc(-c2nc3c(ccn3C)c(=O)[nH]2)cc1 + C=CC(=O)Nc1cc(Nc2nccc(-c3cn(C)c4ccccc34)n2)c(OC)cc1N(C)CCN(C)C [osimertinib],area under confluence curve,"[1]; dosing schedule: sequential, osimertinib-only DTP control AUC in same experiment: 15943, DMSO control AUC in same experiment: 20657",12600
same,area under confluence curve,"[1]; dosing schedule: upfront, osimertinib-only DTP control AUC in same experiment: 27804, DMSO control AUC in same experiment: 20657",11600
same,area under confluence curve,"[2]; dosing schedule: sequential, osimertinib-only DTP control AUC in same experiment: 15997, DMSO control AUC in same experiment: 40085",7150
same,area under confluence curve,"[2]; dosing schedule: upfront, osimertinib-only DTP control AUC in same experiment: 28057, DMSO control AUC in same experiment: 40085",4140
same,area under confluence curve,"[3]; dosing schedule: sequential, osimertinib-only DTP control AUC in same experiment: 7139, DMSO control AUC in same experiment: 15413",3770
same,area under confluence curve,"[3]; dosing schedule: upfront, osimertinib-only DTP control AUC in same experiment: 19044, DMSO control AUC in same experiment: 15413",6190
same,area under confluence curve,"[4]; dosing schedule: sequential, osimertinib-only DTP control AUC in same experiment: 14882, DMSO control AUC in same experiment: 10921",6450
same,area under confluence curve,"[4]; dosing schedule: upfront, osimertinib-only DTP control AUC in same experiment: 18913, DMSO control AUC in same experiment: 10921",7770
same,area under confluence curve,"[5]; dosing schedule: sequential, osimertinib-only DTP control AUC in same experiment: 18675, DMSO control AUC in same experiment: 48895",2580
same,area under confluence curve,"[5]; dosing schedule: upfront, osimertinib-only DTP control AUC in same experiment: 25542, DMSO control AUC in same experiment: 48895",7720
same,area under confluence curve,"[6]; dosing schedule: sequential, osimertinib-only DTP control AUC in same experiment: 21122, DMSO control AUC in same experiment: 7080",1300
same,area under confluence curve,"[6]; dosing schedule: upfront, osimertinib-only DTP control AUC in same experiment: 22894, DMSO control AUC in same experiment: 7080",1140
Cn1cc(CNCC2CCN(c3ncc(C(=O)NO)cn3)CC2)c2ccccc21 [Quisinostat],area under confluence curve,"[7]; 10 nM, DMSO control AUC in same experiment: 20657",8960
same,area under confluence curve,[8]; 10 nM,18800
same,area under confluence curve,"[9]; 10 nM, DMSO control AUC in same experiment: 13875",8250
same,area under confluence curve,"[10]; 10 nM, DMSO control AUC in same experiment: 16638",11600
same,area under confluence curve,"[11]; 10 nM, DMSO control AUC in same experiment: 27404",25100
same,area under confluence curve,"[12]; 10 nM, DMSO control AUC in same experiment: 7080",3280
Cc1nc(Nc2ncc(C(=O)Nc3c(C)cccc3Cl)s2)cc(N2CCN(CCO)CC2)n1 [Dasatinib],area under confluence curve,"[7]; 100 nM, DMSO control AUC in same experiment: 14522",4980
same,area under confluence curve,[8]; 100 nM,28300
same,area under confluence curve,"[9]; 100 nM, DMSO control AUC in same experiment: 13875",10400
same,area under confluence curve,"[10]; 100 nM, DMSO control AUC in same experiment: 16638",11900
same,area under confluence curve,"[11]; 100 nM, DMSO control AUC in same experiment: 30859",25600
same,area under confluence curve,"[12]; 30 nM, DMSO control AUC in same experiment: 11408",10100
